Whole data set: some 68,000 sequences, median “fluorescence intensity (a.u.)” near 9,100, cut for the highest 2% near 16,000. Shown is part of a subset that was picked to be rich in the highest values.
Molecular target: OsWRKY34 (Oryza sativa, UniProt Q0JBA9 1-250)
Assay: protein-binding microarray (RPBM); PBS, 2% BSA, 51.3 ng/ul salmon testes DNA, 50 uM zinc acetate, 200 nM TF, 25 C, 1 h; high values mean tight binding
Settings: protein: recombinant; tags: N-terminal polyhistidine and DsRed monomer fusion (pET32a); label: CyDye5-dUTP incorporated in the synthesized complementary strand; 3' TTTTT single-stranded linker to array surface; dsDNA, one strand shown
How it was run: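 A custom Agilent array was converted to double-stranded form by primer extension with Cy5-dUTP and blocked with 2% BSA. Protein at 200 nM in PBS with 2% BSA, salmon testes DNA and 50 µM zinc acetate was applied for 1 h at 25 °C, followed by washing. The proteins were polyhistidine–DsRed N-terminal fusions of transcription factors, expressed in E. coli BL21-CodonPlus and Ni–NTA-purified. The binding signal is per-feature fluorescence intensity (arbitrary units) from an Axon 4000B scanner.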

Chain of OsWRKY34 (Q0JBA9 entry or part of it): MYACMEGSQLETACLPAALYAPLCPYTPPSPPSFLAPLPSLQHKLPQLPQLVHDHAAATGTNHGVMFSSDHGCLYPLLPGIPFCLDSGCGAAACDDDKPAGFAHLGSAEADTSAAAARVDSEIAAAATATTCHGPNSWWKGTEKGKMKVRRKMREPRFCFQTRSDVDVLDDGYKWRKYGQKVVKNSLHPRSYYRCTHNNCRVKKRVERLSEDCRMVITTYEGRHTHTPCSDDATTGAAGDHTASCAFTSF

Q: How did the binding signal turn out when “ATTGGATCCGGGGAGGAGGAGGTGGGGTTCGGTTTCGTGCCGGAGTCACCTAGTGCAG” was run?
A: 11600 fluorescence intensity (a.u.)

Q: How did the binding signal turn out when “TTTACATATAATTTTCTTTAGGGTTTTATAGCTTTTTTAACGGAGTCACCTAGTGCAG” was run?
A: 8600 fluorescence intensity (a.u.)

Q: With “AGCCTTCCGGTGAACTCCGGCGACGGGCGGGTGTGGGGATCGGAGTCACCTAGTGCAG” as the sequence, how does the binding signal read?
A: 11000 fluorescence intensity (a.u.)

Q: “GCATCCTTTTCATTGGCCTTTGCGTGTAATTTGGGGCATGCGGAGTCACCTAGTGCAG” was tested. Which binding signal did it give?
A: 9230 fluorescence intensity (a.u.)

Q: “ATTGGGTTGATATTATATTGGCAGGGCCAGAAAGTTTTACCGGAGTCACCTAGTGCAG” was tested. Which binding signal did it give?
A: 8580 fluorescence intensity (a.u.)

Q: How did the binding signal turn out when “GCTCAGCCGCCGTCGCCAGTCCAACCTCCGCCACCGCGGCCGGAGTCACCTAGTGCAG” was run?
A: 8640 fluorescence intensity (a.u.)

Q: For “TCCGTTTTTGTGGTTTTCGATGGATTCCGTCGTCGCCGACCGGAGTCACCTAGTGCAG”, which binding signal is on record?
A: 9660 fluorescence intensity (a.u.)

Q: “CTACTTTCACTCCCACCCACCCGACACAGCCGGAGCGCGCCGGAGTCACCTAGTGCAG” was tested. Which binding signal did it give?
A: 8630 fluorescence intensity (a.u.)

Q: With “AATACTACCTCCGTTTTAAAATGTTTGACGCCGTTGATATCGGAGTCACCTAGTGCAG” as the sequence, how does the binding signal read?
A: 8440 fluorescence intensity (a.u.)

Q: How did the binding signal turn out when “CCGCATTTTAATGTATGACGTCATTGACTTTTCGATCAACCGGAGTCACCTAGTGCAG” was run?
A: 10200 fluorescence intensity (a.u.)

Q: With “TTGACTTTTTAGCACATGTTTGACCGTTCGTCTTATTCAACGGAGTCACCTAGTGCAG” as the sequence, how does the binding signal read?
A: 8480 fluorescence intensity (a.u.)

Q: Which binding signal does the source give for “GTTAGGCATGCTGCTTGTTTATTTTTTTTCAAGTTGAGAACGGAGTCACCTAGTGCAG” here?
A: 8140 fluorescence intensity (a.u.)

Q: With “CGATCGATCGATCGCGCGCCTCCGCCTATAAATTCTTGCCCGGAGTCACCTAGTGCAG” as the sequence, how does the binding signal read?
A: 8230 fluorescence intensity (a.u.)

Q: How did the binding signal turn out when “GGGCGGGCGGGCTCGAGGTTGTGGTGGGGCGTGTGGCAGGCGGAGTCACCTAGTGCAG” was run?
A: 18200 fluorescence intensity (a.u.)

Q: How did the binding signal turn out when “GTGGTGGTGGTGTGTGAGCTCGGGGCTTGGGGTTTTGCGGCGGAGTCACCTAGTGCAG” was run?
A: 13300 fluorescence intensity (a.u.)

Q: Which binding signal does the source give for “CCATGTCCGGATTCTCTAGGATTGCCTCCAATTTCTTCGCCGGAGTCACCTAGTGCAG” here?
A: 8890 fluorescence intensity (a.u.)

Q: For “TCAGTGTTGAGTAGGGTTGGCAGGCGAGCACGCAGTAATGCGGAGTCACCTAGTGCAG”, which binding signal is on record?
A: 8190 fluorescence intensity (a.u.)

Q: How did the binding signal turn out when “CGGGTTTGATTTGATTTGATTTTGATTTTGATTTGCTTCTCGGAGTCACCTAGTGCAG” was run?
A: 8190 fluorescence intensity (a.u.)

Q: With “AAGGGTGGGCGTGATGGAGTTTGGATGGGCCCTGCGACGGCGGAGTCACCTAGTGCAG” as the sequence, how does the binding signal read?
A: 9160 fluorescence intensity (a.u.)

Q: “TAGCTACCTAAGCTTAGCTCACATTCTTCTCGCTTTCTCACGGAGTCACCTAGTGCAG” was tested. Which binding signal did it give?
A: 12000 fluorescence intensity (a.u.)

Q: With “GTACTCCCTCCATCCCTAAATGTTTGACGCCGTTGACTTTCGGAGTCACCTAGTGCAG” as the sequence, how does the binding signal read?
A: 16000 fluorescence intensity (a.u.)

Q: Which binding signal does the source give for “CTCCGCATCCCTCTCGCTCCTACCTTACCCCTCGCCGCCACGGAGTCACCTAGTGCAG” here?
A: 10200 fluorescence intensity (a.u.)

Q: How did the binding signal turn out when “TCTATTTTATAATCGGTGTGTTTGACTGGTATTTTTTAGCCGGAGTCACCTAGTGCAG” was run?
A: 8930 fluorescence intensity (a.u.)

Q: How did the binding signal turn out when “TTTTGACGACCCTAGCAATATTGCTATACACTCTTCATTCCGGAGTCACCTAGTGCAG” was run?
A: 10700 fluorescence intensity (a.u.)

Q: How did the binding signal turn out when “GCCTGTTTCTCCTTCGGCTGATGATATCTGTGCTGTTTTTCGGAGTCACCTAGTGCAG” was run?
A: 8550 fluorescence intensity (a.u.)

Q: For “GCACCAAGGCCAATACTTGTCCGGATCACCAAGGACACCTCGGAGTCACCTAGTGCAG”, which binding signal is on record?
A: 8020 fluorescence intensity (a.u.)

Q: Which binding signal does the source give for “TTGATTTTTTGTTGCAAAAGAATATTTTAATTCACTGCAACGGAGTCACCTAGTGCAG” here?
A: 24300 fluorescence intensity (a.u.)

Q: Which binding signal does the source give for “TTTTGTCTCTTTCTGCTGCTGGAGTAGTATTGTTCATTTACGGAGTCACCTAGTGCAG” here?
A: 9050 fluorescence intensity (a.u.)

Q: How did the binding signal turn out when “GCGGAGGTGGTGTGGGTGGGTGAGTGAGTGAGGAGTGATGCGGAGTCACCTAGTGCAG” was run?
A: 17400 fluorescence intensity (a.u.)

Q: “CCCCAATGAATCATAGGCTCAACCTGCTCCTGCTGCAACACGGAGTCACCTAGTGCAG” was tested. Which binding signal did it give?
A: 8040 fluorescence intensity (a.u.)

Q: With “TTTTTTGAGCCGTATTTTTGCTCTCTTGTTACGTTTTTTTCGGAGTCACCTAGTGCAG” as the sequence, how does the binding signal read?
A: 17100 fluorescence intensity (a.u.)

Q: Which binding signal does the source give for “GTTACCCCGATTAGTTAGTTTATGTTGTACATGCTGTTGACGGAGTCACCTAGTGCAG” here?
A: 11000 fluorescence intensity (a.u.)

Q: “AGTACTCCTCCGTTCTAAATTAGATGTCGTTTTGATTTTTCGGAGTCACCTAGTGCAG” was tested. Which binding signal did it give?
A: 8570 fluorescence intensity (a.u.)

Q: “CATCGTTGACCAAGAATAAGAACAGCGAATTTGCATAATGCGGAGTCACCTAGTGCAG” was tested. Which binding signal did it give?
A: 14700 fluorescence intensity (a.u.)

Q: “CTTTTCTAGCCGTTCACTTTTTTTTACCACAGTAGTTTTTCGGAGTCACCTAGTGCAG” was tested. Which binding signal did it give?
A: 16600 fluorescence intensity (a.u.)

Q: For “ACTATCTTAGCCATTCCAACGCCGTCTTTCCTCGGTCCTCCGGAGTCACCTAGTGCAG”, which binding signal is on record?
A: 12500 fluorescence intensity (a.u.)

Q: “TCTCAGCAGGGGAGGGGAGGGGAGGGGATCCTGGTGAGGTCGGAGTCACCTAGTGCAG” was tested. Which binding signal did it give?
A: 15700 fluorescence intensity (a.u.)

Q: How did the binding signal turn out when “CTGTTGACTATCCATGCCATTTTTACCGATTAGTCTATCTCGGAGTCACCTAGTGCAG” was run?
A: 13800 fluorescence intensity (a.u.)

Q: For “AATTCGGGGTTTGGGGCCGCGGAGGGGTGCTTACGTGAGTCGGAGTCACCTAGTGCAG”, which binding signal is on record?
A: 15100 fluorescence intensity (a.u.)

Q: “ACACCGGCCGCCGAGCTCGCCTCCTCTCTTGTCGCCCACACGGAGTCACCTAGTGCAG” was tested. Which binding signal did it give?
A: 10100 fluorescence intensity (a.u.)

Q: Which binding signal does the source give for “TGTTTTTGCTTCTCTTCCTTTTGCTGGAGCTTATTGGTTTCGGAGTCACCTAGTGCAG” here?
A: 10100 fluorescence intensity (a.u.)

Q: For “GATCAGAGATGAGGGCGGGCGGGTTGACTGGGAGAGTAGACGGAGTCACCTAGTGCAG”, which binding signal is on record?
A: 20500 fluorescence intensity (a.u.)

Q: With “TTTCGTGATTTTCCCCGGTTGGCCACTACTTTTGCGATTTCGGAGTCACCTAGTGCAG” as the sequence, how does the binding signal read?
A: 9570 fluorescence intensity (a.u.)

Q: Which binding signal does the source give for “GCATTGGTTGGTGGTTTGGTGACGGCTTCGTTGTAGGCCTCGGAGTCACCTAGTGCAG” here?
A: 9760 fluorescence intensity (a.u.)

Q: “TAATATATGATCATACTTGTTTTATATACATTGTGTCTTGCGGAGTCACCTAGTGCAG” was tested. Which binding signal did it give?
A: 9830 fluorescence intensity (a.u.)

Reference: publication PMC7819943, “Rice protein-binding microarrays: a tool to detect cis-acting elements near promoter regions in rice”
